# Legend:
# Assay in all cases: DAPPL (digital affinity profiling via proximity ligation, sequencing); 10 mM Tris-HCl pH 7.5, 50 mM NaCl, 1 mM DTT, 4% glycerol, room temperature, 30 min; GST-TFs on glutathione beads, 16-mer random dsDNA library, 0.1% formaldehyde crosslink after washing; high values mean tight binding
# FEV = target: T1, FEV (Homo sapiens, UniProt Q99581 1-238); conditions: protein: recombinant; tags: N-terminal GST; dsDNA, one strand shown
# T1 sequence: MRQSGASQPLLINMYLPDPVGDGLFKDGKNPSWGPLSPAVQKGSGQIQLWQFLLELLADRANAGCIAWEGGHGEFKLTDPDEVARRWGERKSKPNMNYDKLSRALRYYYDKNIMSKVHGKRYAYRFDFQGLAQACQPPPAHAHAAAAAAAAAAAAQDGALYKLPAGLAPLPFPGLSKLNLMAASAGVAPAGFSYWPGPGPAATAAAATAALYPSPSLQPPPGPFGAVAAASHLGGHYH
# Method in brief: (§1)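 The binding signal reported is, for every hexamer, its read frequency for a factor over its read frequency for the tag-only sample. Reads came from pools of yeast-expressed, GST-fused human transcription factors on glutathione beads, barcoded with DNA and mixed with that sample, which were incubated with 200 nmole of a random double-stranded 16-mer DNA library in Tris/NaCl/DTT/glycerol buffer at room temperature for 30 min. After washing, the pools were crosslinked with 0.1% formaldehyde, proximity-ligated with BsaI/T4 ligase for 1 h at 37 °C, PCR-amplified and sequenced on an Illumina NextSeq500.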
# ETV5 = ETV5 (Homo sapiens, UniProt P41161 1-510); conditions: protein: recombinant; tags: N-terminal GST; dsDNA, one strand shown
# Chain of ETV5 (P41161 whole entry): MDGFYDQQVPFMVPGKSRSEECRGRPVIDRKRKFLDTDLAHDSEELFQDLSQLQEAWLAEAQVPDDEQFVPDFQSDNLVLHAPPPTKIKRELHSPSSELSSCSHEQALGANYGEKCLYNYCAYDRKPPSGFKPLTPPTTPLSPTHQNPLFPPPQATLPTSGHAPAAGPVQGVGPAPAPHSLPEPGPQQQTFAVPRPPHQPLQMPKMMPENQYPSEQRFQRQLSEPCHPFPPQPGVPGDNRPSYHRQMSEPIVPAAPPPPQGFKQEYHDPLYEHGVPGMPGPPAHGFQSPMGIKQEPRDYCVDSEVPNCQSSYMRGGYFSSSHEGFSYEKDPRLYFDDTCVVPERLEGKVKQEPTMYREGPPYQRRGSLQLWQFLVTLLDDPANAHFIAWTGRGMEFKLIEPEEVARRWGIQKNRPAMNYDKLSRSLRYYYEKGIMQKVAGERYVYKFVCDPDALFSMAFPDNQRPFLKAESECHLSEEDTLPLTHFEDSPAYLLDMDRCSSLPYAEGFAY
# Method in brief: as §1
# HSF1 = HSF1 (Homo sapiens, UniProt Q00613 1-529); conditions: protein: recombinant; tags: N-terminal GST; chain copies: 3; dsDNA, one strand shown
# Chain of HSF1 (Q00613 whole entry): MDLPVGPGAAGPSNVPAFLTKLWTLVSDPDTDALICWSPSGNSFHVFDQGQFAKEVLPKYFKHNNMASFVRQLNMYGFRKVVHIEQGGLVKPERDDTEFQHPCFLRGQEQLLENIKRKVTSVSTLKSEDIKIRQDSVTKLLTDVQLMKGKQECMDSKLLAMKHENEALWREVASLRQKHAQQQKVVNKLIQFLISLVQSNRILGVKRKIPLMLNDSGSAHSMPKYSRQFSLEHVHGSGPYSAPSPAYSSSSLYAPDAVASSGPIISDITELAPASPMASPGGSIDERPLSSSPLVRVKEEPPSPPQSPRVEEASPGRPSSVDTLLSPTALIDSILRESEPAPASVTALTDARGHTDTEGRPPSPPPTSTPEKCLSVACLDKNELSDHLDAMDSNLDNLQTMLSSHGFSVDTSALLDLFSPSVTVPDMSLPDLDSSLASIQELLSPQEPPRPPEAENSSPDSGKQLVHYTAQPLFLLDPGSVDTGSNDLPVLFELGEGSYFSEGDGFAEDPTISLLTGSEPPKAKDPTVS
# Method in brief: as §1
# SPIC = target: T2, SPIC (Homo sapiens, UniProt Q8N5J4 1-248); conditions: protein: recombinant; tags: N-terminal GST; dsDNA, one strand shown
# T2 sequence: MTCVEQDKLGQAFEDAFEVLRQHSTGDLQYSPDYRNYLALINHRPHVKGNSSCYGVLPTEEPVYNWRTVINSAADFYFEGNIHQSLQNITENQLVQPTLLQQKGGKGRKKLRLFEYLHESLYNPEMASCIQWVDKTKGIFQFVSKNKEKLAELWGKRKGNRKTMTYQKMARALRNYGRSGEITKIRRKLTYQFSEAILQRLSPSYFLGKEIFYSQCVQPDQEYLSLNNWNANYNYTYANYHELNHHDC
# Method in brief: as §1
# ELF4 = ELF4 (Homo sapiens, UniProt Q99607 1-663); conditions: protein: recombinant; tags: N-terminal GST; dsDNA, one strand shown
# Chain of ELF4 (Q99607 whole entry): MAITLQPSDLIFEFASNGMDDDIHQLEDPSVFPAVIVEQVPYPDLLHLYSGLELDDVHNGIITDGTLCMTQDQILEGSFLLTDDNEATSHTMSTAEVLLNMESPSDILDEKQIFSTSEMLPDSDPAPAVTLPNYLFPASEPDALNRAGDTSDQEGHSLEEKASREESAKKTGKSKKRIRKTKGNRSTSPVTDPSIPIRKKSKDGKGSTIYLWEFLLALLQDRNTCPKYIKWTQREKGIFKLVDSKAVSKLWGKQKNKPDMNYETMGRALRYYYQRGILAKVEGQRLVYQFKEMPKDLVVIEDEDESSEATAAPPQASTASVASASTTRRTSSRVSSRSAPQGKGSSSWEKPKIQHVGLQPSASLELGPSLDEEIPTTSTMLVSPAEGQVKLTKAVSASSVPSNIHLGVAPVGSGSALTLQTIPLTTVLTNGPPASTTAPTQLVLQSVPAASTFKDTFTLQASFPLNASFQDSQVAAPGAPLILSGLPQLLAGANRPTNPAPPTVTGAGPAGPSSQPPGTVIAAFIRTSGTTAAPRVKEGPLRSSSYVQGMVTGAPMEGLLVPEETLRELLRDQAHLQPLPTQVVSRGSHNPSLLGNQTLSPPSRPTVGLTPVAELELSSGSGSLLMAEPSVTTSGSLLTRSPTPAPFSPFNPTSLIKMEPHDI
# Method in brief: as §1
# ELK4 = target: T3, ELK4 (Homo sapiens, UniProt P28324-2 1-405); conditions: protein: recombinant; tags: N-terminal GST; dsDNA, one strand shown
# T3 sequence: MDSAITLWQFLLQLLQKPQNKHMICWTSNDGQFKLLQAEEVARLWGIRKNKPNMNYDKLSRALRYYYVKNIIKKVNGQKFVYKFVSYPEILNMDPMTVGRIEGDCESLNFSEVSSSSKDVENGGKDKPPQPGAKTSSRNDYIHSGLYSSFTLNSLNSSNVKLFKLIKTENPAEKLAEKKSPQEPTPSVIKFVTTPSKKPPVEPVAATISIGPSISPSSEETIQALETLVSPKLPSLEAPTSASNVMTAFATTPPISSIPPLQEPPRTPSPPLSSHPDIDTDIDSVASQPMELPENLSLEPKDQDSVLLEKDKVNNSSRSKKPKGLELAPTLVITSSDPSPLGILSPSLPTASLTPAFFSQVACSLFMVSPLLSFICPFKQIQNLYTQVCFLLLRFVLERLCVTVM
# Method in brief: as §1
# ETV2 = target: T4, ETV2 (Homo sapiens, UniProt O00321 1-342); conditions: protein: recombinant; tags: N-terminal GST; dsDNA, one strand shown
# T4 sequence: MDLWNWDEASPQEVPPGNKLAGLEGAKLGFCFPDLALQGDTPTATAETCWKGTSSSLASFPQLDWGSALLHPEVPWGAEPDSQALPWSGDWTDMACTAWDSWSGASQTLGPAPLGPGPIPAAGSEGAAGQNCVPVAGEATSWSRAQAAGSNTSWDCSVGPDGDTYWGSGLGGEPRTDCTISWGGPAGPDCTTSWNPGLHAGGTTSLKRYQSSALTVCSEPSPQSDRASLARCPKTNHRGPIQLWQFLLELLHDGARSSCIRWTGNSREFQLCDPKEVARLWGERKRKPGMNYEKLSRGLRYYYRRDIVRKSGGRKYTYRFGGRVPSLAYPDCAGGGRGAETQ
# Method in brief: as §1
# ELF3 = target: T5, ELF3 (Homo sapiens, UniProt P78545 1-371); conditions: protein: recombinant; tags: N-terminal GST; dsDNA, one strand shown
# T5 sequence: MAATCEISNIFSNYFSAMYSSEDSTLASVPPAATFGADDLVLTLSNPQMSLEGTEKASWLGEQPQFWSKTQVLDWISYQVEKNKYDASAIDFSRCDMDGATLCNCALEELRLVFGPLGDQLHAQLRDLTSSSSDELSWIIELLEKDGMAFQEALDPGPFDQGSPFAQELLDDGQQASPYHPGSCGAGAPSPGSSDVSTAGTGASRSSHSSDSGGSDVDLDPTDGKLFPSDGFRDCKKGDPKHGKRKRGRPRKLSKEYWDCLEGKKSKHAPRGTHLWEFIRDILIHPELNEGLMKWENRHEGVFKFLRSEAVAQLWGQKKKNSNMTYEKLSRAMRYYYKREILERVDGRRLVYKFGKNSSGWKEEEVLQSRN
# Method in brief: as §1
# ETV1 = ETV1 (Homo sapiens, UniProt P50549 1-477); conditions: protein: recombinant; tags: N-terminal GST; dsDNA, one strand shown
# Chain of ETV1 (P50549 whole entry): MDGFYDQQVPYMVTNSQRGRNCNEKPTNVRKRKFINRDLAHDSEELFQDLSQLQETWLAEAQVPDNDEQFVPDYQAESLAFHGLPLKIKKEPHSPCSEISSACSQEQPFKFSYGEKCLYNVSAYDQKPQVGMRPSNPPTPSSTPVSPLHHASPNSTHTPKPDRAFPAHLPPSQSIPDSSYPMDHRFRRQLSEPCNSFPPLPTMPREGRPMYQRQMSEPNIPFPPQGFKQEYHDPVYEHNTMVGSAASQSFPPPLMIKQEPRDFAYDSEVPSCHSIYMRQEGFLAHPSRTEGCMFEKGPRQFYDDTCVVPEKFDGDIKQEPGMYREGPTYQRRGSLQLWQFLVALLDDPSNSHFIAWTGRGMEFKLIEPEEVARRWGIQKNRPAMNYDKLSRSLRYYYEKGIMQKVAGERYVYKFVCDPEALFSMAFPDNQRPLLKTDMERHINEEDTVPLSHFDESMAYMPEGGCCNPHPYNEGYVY
# Method in brief: as §1
# ERF = target: T6, ERF (Homo sapiens, UniProt P50548 1-548); conditions: protein: recombinant; tags: N-terminal GST; dsDNA, one strand shown
# T6 sequence: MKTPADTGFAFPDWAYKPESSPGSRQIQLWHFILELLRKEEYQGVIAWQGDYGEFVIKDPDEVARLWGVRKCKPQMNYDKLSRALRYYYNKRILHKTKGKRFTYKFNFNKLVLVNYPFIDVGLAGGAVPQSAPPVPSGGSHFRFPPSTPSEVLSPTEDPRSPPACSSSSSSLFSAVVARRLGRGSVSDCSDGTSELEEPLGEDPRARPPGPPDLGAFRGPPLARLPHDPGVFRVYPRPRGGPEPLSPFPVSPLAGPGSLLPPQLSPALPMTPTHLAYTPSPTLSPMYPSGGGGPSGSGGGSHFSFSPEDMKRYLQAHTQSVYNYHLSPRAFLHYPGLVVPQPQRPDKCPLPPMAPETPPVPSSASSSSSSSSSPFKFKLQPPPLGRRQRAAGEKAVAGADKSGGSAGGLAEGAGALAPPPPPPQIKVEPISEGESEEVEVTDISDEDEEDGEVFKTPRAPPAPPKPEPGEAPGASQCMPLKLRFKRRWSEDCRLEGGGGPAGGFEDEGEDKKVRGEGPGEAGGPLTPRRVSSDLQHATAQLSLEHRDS
# Method in brief: as §1
# ETV3L = target: T7, ETV3L (Homo sapiens, UniProt Q6ZN32 1-361); conditions: protein: recombinant; tags: N-terminal GST; dsDNA, one strand shown
# T7 sequence: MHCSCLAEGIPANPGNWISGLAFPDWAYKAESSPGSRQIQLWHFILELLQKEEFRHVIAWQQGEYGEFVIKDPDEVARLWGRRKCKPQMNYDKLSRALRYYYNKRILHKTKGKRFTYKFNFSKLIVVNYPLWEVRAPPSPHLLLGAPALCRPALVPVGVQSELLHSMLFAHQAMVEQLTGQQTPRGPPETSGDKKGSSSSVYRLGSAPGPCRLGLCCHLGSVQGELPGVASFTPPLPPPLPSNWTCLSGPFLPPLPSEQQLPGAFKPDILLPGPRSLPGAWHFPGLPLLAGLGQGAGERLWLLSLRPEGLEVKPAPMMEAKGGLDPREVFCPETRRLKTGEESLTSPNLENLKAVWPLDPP
# Method in brief: as §1
# ETS2 = target: T8, ETS2 (Homo sapiens, UniProt P15036 1-469); conditions: protein: recombinant; tags: N-terminal GST; dsDNA, one strand shown
# T8 sequence: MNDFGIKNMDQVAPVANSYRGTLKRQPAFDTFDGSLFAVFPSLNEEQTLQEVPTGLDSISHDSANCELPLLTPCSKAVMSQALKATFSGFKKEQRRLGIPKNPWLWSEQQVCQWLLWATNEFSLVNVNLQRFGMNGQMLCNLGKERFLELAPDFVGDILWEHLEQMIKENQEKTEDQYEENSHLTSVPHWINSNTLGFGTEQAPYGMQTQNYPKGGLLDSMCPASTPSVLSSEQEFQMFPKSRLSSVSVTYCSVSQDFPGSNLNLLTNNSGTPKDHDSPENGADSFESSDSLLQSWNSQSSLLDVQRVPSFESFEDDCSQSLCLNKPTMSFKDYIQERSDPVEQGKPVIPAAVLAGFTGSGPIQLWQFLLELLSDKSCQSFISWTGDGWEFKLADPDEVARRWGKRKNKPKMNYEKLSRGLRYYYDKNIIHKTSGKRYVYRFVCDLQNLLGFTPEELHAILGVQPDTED
# Method in brief: as §1
# SPDEF = target: T9, SPDEF (Homo sapiens, UniProt O95238 1-335); conditions: protein: recombinant; tags: N-terminal GST; dsDNA, one strand shown
# T9 sequence: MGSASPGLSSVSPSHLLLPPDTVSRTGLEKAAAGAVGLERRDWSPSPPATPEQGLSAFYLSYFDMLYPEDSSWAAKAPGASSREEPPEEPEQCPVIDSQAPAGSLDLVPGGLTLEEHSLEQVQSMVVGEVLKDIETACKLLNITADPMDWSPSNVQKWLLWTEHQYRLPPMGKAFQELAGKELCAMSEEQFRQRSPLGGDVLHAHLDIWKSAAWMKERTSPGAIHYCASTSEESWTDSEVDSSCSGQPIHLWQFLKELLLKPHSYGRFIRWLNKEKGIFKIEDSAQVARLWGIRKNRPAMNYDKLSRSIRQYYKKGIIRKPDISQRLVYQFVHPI
# Method in brief: as §1
# ETV7 = target: T10, ETV7 (Homo sapiens, UniProt Q9Y603 1-341); conditions: protein: recombinant; tags: N-terminal GST; dsDNA, one strand shown
# T10 sequence: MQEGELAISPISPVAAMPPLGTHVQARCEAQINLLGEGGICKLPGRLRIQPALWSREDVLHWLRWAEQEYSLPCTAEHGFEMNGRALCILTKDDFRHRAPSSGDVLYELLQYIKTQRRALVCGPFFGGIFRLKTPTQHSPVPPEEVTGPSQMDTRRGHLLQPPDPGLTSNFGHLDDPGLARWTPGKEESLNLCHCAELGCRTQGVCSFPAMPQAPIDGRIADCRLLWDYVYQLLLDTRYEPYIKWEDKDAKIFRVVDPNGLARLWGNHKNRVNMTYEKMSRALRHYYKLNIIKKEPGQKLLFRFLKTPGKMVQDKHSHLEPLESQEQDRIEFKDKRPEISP
# Method in brief: as §1
# ELF5 = target: T11, ELF5 (Homo sapiens, UniProt Q9UKW6-2 1-255); conditions: protein: recombinant; tags: N-terminal GST; dsDNA, one strand shown
# T11 sequence: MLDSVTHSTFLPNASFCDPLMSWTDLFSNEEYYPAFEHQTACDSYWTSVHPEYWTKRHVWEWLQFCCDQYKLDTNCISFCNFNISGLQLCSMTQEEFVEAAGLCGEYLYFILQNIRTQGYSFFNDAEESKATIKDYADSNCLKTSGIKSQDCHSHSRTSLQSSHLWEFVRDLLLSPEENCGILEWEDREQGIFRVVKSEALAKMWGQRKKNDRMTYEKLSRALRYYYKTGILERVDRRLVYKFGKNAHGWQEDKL
# Method in brief: as §1
# ETV3 = target: T12, ETV3 (Homo sapiens, UniProt P41162-2 1-143); conditions: protein: recombinant; tags: N-terminal GST; dsDNA, one strand shown
# T12 sequence: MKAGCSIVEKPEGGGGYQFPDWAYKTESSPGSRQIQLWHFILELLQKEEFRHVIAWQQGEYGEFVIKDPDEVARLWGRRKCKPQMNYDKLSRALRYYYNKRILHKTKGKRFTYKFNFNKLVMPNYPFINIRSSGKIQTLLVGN
# Method in brief: as §1
# ETV6 = ETV6 (Homo sapiens, UniProt P41212 1-452); conditions: protein: recombinant; tags: N-terminal GST; dsDNA, one strand shown
# Chain of ETV6 (P41212 whole entry): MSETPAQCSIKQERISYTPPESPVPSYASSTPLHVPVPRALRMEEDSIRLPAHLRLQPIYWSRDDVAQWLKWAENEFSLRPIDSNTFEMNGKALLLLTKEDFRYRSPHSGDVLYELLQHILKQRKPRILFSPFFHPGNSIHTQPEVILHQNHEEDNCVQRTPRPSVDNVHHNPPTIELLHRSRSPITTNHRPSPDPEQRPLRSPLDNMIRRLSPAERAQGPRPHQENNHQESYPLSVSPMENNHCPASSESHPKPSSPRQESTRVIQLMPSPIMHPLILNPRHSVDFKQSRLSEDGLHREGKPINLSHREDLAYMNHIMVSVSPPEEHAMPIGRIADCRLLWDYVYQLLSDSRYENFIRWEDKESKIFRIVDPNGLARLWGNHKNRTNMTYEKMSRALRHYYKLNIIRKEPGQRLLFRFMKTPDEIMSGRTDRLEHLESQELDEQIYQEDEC
# Method in brief: as §1
sequence,measurement,setting,value
ACTGCC,binding signal,FEV,"1.39 fold enrichment (6-mer frequency, TF over GST control)"
same,binding signal,ETV5,"1.38 fold enrichment (6-mer frequency, TF over GST control)"
same,binding signal,HSF1,"1.06 fold enrichment (6-mer frequency, TF over GST control)"
same,binding signal,SPIC,"1.61 fold enrichment (6-mer frequency, TF over GST control)"
same,binding signal,ELF4,"1.39 fold enrichment (6-mer frequency, TF over GST control)"
same,binding signal,ELK4,"1.31 fold enrichment (6-mer frequency, TF over GST control)"
same,binding signal,ETV2,"1.16 fold enrichment (6-mer frequency, TF over GST control)"
same,binding signal,ELF3,"1.24 fold enrichment (6-mer frequency, TF over GST control)"
same,binding signal,ETV1,"1.3 fold enrichment (6-mer frequency, TF over GST control)"
same,binding signal,ERF,"1.4 fold enrichment (6-mer frequency, TF over GST control)"
same,binding signal,ETV3L,"1.46 fold enrichment (6-mer frequency, TF over GST control)"
same,binding signal,ETS2,"1.29 fold enrichment (6-mer frequency, TF over GST control)"
same,binding signal,SPDEF,"1.46 fold enrichment (6-mer frequency, TF over GST control)"
same,binding signal,ETV7,"1.34 fold enrichment (6-mer frequency, TF over GST control)"
same,binding signal,ELF5,"1.43 fold enrichment (6-mer frequency, TF over GST control)"
same,binding signal,ETV3,"1.46 fold enrichment (6-mer frequency, TF over GST control)"
same,binding signal,ETV6,"1.4 fold enrichment (6-mer frequency, TF over GST control)"

# From paper PMC7862700, “An all-to-all approach to the identification of sequence-specific readers for epigenetic DNA modifications on cytosine”
